# Screening results (PubChem)
# Efflux pump inh: antifungal efflux pump inhibition, Nile Red retention | S. cerevisiae Candida pump triplex | actives 0.44% (n = 330,000) | inhibition, % at 10 µM | AID 485275;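 active = plate passing quality check with inhibition over a set limit, or well fluorescence over plate mean plus 4 SD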;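 note: Nile Red retained in pooled yeast measured as flow cytometry median fluorescence; 0% = buffer negative control and 100% = Enniatin B positive control; higher means more Nile Red kept so more efflux inhibition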
# Cl transport mod: modulates chloride dependent transport by human KCC2; B-score of Tl+ flux slope (higher = more flux/activation; lower = inhibition) at 10 µM; actives 2.2% (n = 190,000); AID 1456; Q9H2X9; KCC2 cells, thallium flux FluoZin-2 fluorescence;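 active = thallium flux slope and its plate-corrected score both differing from the plate sample mean at a set confidence after two filtering rounds, in either direction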;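 note: slope of fluorescence scaled to starting intensity during 10 to 20 s after thallium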
# PHOSPHO1 block: blocks human PHOSPHO1 phosphatase activity. recombinant PHOSPHO1, absorbance phosphatase assay. inhibition, % at 13.3 µM. actives 1.1% (n = 290,000); in the data active = inhibition above about 60%
# Target sequence (Q8TCT1 whole entry, looked up): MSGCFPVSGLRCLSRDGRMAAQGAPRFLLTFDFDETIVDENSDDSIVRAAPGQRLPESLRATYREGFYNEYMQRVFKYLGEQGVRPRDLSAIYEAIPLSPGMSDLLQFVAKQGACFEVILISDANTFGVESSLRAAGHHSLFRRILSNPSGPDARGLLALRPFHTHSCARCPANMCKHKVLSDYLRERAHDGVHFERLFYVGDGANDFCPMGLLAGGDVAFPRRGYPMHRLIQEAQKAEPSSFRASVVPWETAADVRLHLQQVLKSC
# Cardio protect: modulators protecting cardiomyocytes from myocardial damage | H9c2 cardiomyocytes, H2O2 injury protection, ATPLite, 2 h | protection from H2O2 cell death, % at 20 µM | actives 0.63% (n = 360,000);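 active = compounds giving at least 50% protection of heart cells from peroxide-induced death in the single-dose screen, raw or plate-pattern-corrected value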;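 note: 0% = DMSO wells with peroxide and 100% = DMSO wells without peroxide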
# Calb FLC: affects C. albicans growth with fluconazole; C. albicans CaCi-2 (fluconazole-resistant clinical isolate) + fluconazole, Alamar Blue growth, 48 h; growth inhibition, % (concentration not given with the values); actives 0.57% (n = 300,000);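 active = growth inhibition above about 58% in most replicates, limit read from the data, passing the limit was not always enough; inconclusive = exactly half the replicates above a set limit; inactive = most replicates below a set limit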;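 note: all wells also contain fluconazole at 8 µg/ml as a sub-toxic cotreatment; 0% = median of DMSO wells and 100% = median of geldanamycin control wells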
# KCC2 sec1: confirmation of human KCC2 transport modulators; AID 1713; shares compounds with Cl transport mod; HEK293-KCC2, thallium flux, FluoZin2 fluorescence; active compounds read high; normalised thallium flux (F/F0 slope) at 10 µM; actives 15% (n = 3,700);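 active = thallium flux slope above the same plate's solvent-only control mean plus 3 SD; inconclusive = the two replicate wells disagree; inactive = no significant difference from solvent-only control wells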
# KCC2 bumet counter: thallium flux persisting under bumetanide in KCC2 cells, counter-screen secondary assay | HEK293-KCC2 + bumetanide/ouabain, thallium flux FluoZin2; active compounds read high | actives 49% (n = 3,700) | shares compounds with Cl transport mod | normalized thallium flux at 10 µM;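 active = thallium entry rate above the same plate's blocked-transporter control wells by more than 3 SD; inconclusive = the two repeat wells disagree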;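 note: raw slope of fluorescence over initial fluorescence between 10 and 20 s after thallium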
# KCC2 sec2: confirmation of human KCC2 transport modulators; normalized thallium flux at 10 µM; HEK293-KCC2, thallium flux FluoZin2 fluorescence; actives lie on both sides; F/F0 rise rate, 10–20 s post-thallium; shares compounds with Cl transport mod; AID 1715; actives 23% (n = 3,700);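 active = thallium flux slope more than 3 SD above or below the plate's solvent-only control mean, mostly below; inconclusive = the two repeat wells disagreed; inactive = no significant shift from solvent-only controls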;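 note: raw slope with 0.1% DMSO as baseline and bumetanide as block control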
# HEK293 Tl flux: parental HEK flux effect, counter-screen; HEK293 parental cells, thallium flux FluoZin2, ouabain; baseline-ratio fluorescence slope, 10–20 s after thallium; actives 46% (n = 3,700); shares compounds with Cl transport mod; thallium flux rate (normalised fluorescence) at 10 µM;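 active = thallium flux rate significantly above the same plate's solvent-only control wells, beyond their mean plus 3 SD; inconclusive = the two replicate wells gave conflicting results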
# KCC2 retest ouab: KCC2 (human) modulation, ouabain retest | shares compounds with Cl transport mod | HEK293-KCC2, thallium flux FluoZin2 fluorescence; bidirectional: low = inhibitor, high = activator | raw Tl+ flux slope (below DMSO = inhibition, above = activation) at 10 µM | actives 48% (n = 3,700);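 active = thallium flux slope beyond 3 SD from same-plate DMSO control mean in most replicates, usually higher, sometimes lower; inconclusive = repeat tests gave conflicting results; inactive = no significant difference from controls in most replicates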;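 note: slope of initial-normalized fluorescence between seconds 10 and 20 after thallium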
# HEK293 Tl flux2: acts in parental HEK cells, second KCC2 counter-screen; AID 1718; actives 33% (n = 3,700); HEK293 parental, thallium flux FluoZin-2 fluorescence slope; shares compounds with Cl transport mod; thallium flux slope at 10 µM;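 active = thallium flux slope above the same plate's solvent-control mean plus 3 SD in both duplicate wells; inconclusive = duplicate wells that disagreed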;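 note: run without ouabain in cells lacking the KCC2 cotransporter; slope of fluorescence scaled to its starting value between 10 and 20 s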
# Yeast cmpd fluor: compound fluorescence in yeast efflux pump counter-screen | AID 588517 | actives 4% (n = 1,700) | shares compounds with Efflux pump inh | fluorescence ratio to DMSO, % at 10 µM | S. cerevisiae AD/pABC3, flow cytometry;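 active = fluorescence ratio to DMSO above its plate's cutoff, the plate mean ratio plus 5 SD, cut at about 210% in these data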;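 note: unstained yeast with no Nile Red so the signal is compound autofluorescence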
# CaMdr1 efflux inh: inhibitors of Candida albicans Mdr1 efflux pump | shares compounds with Efflux pump inh | S. cerevisiae AD/CaMDR1, Nile Red efflux, flow cytometry | inhibition, % at 10 µM | actives 1% (n = 1,700) | AID 588518; in the data active = inhibition above about 26%;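 note: 0% = DMSO vehicle and 100% = reference inhibitor; higher means more Nile Red retained so more efflux inhibition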
# Cdr2 pump inh: inhibitors of Candida albicans Cdr2 efflux pump; S. cerevisiae AD/CaCDR2, Nile Red retention, flow cytometry; actives 4% (n = 1,700); AID 588520; shares compounds with Efflux pump inh; Nile Red retention ratio vs DMSO, % at 10 µM; in the data active = Nile Red retention ratio vs DMSO above about 190%;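 note: higher ratio means more blocking of Cdr2 efflux of the dye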
# CaCdr1 efflux inh: Candida Cdr1 efflux pump inhibition; S. cerevisiae AD/CaCDR1, Nile Red efflux, flow cytometry; actives 1% (n = 1,700); AID 588522; inhibition, % at 10 µM; shares compounds with Efflux pump inh;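 active = inhibition above the screen-wide mean plus twice its standard deviation, cut at about 32% in these data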
# The depositor's hits bear a star; i = inactive; ? = inconclusive; · = not tested or not shown. Only some compounds are listed: those with a hit (about 3.3% of all), similar ones and a draw of the others.
SMILES,Efflux pump inh,Cl transport mod,PHOSPHO1 block,Cardio protect,Calb FLC,Yeast cmpd fluor,CaMdr1 efflux inh,Cdr2 pump inh,CaCdr1 efflux inh,others
O=C(CCl)Nc1ccc2c(c1)OCO2,1.2*,0.68,-5,-3,-4,82,0,91,0,
Cc1ccc(S(=O)(=O)N2CCN(C(=O)c3ccnn3C)CC2)cc1C,0,·,23,1,3,·,·,·,·,
CC(=O)c1ccc(NC2=C(N3CCOCC3)C(=O)c3ccccc3C2=O)cc1,0,-0.35,31,-12,15,·,·,·,·,
C=CCN(CC=C)S(=O)(=O)c1ccc(NC(=S)NC(=O)c2ccc(-c3ccccc3)cc2)cc1,1,0.28,-66,-21,-8,·,·,·,·,
O=c1c2ccccc2[nH]c(=S)n1CCN1CCc2ccccc2C1,0.8*,58*,28,8,-1,99,0,107,0,KCC2 sec1=0.018*;KCC2 bumet counter=0.13*;KCC2 sec2=0.03;HEK293 Tl flux=0.036*;KCC2 retest ouab=0.069*;HEK293 Tl flux2=0.015*
O=C(c1ccoc1)N1CCC2(CC1)Oc1ccc(F)cc1C(=O)C21CC(c2ccccc2)=NO1 (centres undefined),67*,-0.23,35,7,92*,92,95*,116,43*,
Cc1ccc(C)n1-c1ccc(N2CCOCC2)nc1,12*,0.011,12,1,-9,99,0,88,0,
COc1ccc(CNC(=O)C2COc3ccccc3O2)c(OC)c1 (centres undefined),0,·,14,5,-4,·,·,·,·,KCC2 sec1=0.01;KCC2 bumet counter=0.0057;KCC2 sec2=0.034;HEK293 Tl flux=0.0042;KCC2 retest ouab=0.019;HEK293 Tl flux2=0.012
Cn1nc(C(=O)Nc2cccnc2)c2ccccc2c1=O,0,-0.43,-10,7,22,·,·,·,·,
OCC[n+]1ccc(/C=C/c2c[nH]c3ccccc23)cc1,2.5*,i,-61,-3,-2,429*,5,119,4,
C/C(=N\NC(=O)c1cccc(Cl)c1)C1C(=O)c2ccccc2C1=O,13*,-3.7*,-4,-16,-16,92,0,101,0,KCC2 sec1=0.0069;KCC2 bumet counter=0.0095*;KCC2 sec2=0.027;HEK293 Tl flux=0.0074;KCC2 retest ouab=?;HEK293 Tl flux2=0.0089
CCCCOc1ccc(NC2=NC3(CCCC3)N=C(N)N2)cc1,0.6*,-1,13,-3,-2,102,0,114,0,
Cc1c(NC(=O)CSc2ncnc3ccccc23)c(=O)n(-c2ccccc2)n1C,1.0*,0.45,-6,4,20,95,0,91,0,
CCC(CC)c1nnc(NC(=O)C2CC(=O)N(C3CCCC3)C2)s1 (centres undefined),0,·,11,0,0,·,·,·,·,
COc1nc(NC23CC4CC(CC(C4)C2)C3)nc(OC)n1,0.5*,-0.013,21,-4,7,104,0,103,0,
Cc1ccccc1Nc1nnc(-c2ccc(C(=O)NCCO)cc2)c2ccccc12,1.0*,·,5,0,25,106,0,96,0,
COc1ccc(OC)c(NC(=O)C2COc3ccccc3O2)c1 (centres undefined),0,-0.095,-6,-3,3,·,·,·,·,
Cc1ccc(C(=O)N2CCC3(CC2)Oc2ccc(Cl)cc2C(=O)C32CC(c3cccnc3)=NO2)s1 (centres undefined),0,-0.042,34,7,41,111,0,127,0,
O=C(COc1ccc2ccc(=O)oc2c1)Nc1c(Cl)cccc1C(F)(F)F,0,·,33,5,23,·,·,·,·,
CC(C(=O)N1CCc2ccccc21)N1CCN(S(=O)(=O)c2ccc(C(F)(F)F)cc2)CC1 (centres undefined),0.7*,·,·,-2,·,106,0,116,0,
N#CCCn1cc(C(=O)O)c(-c2ccc3ccccc3c2)n1,0,·,19,-5,-3,·,·,·,·,
CC(=O)c1c(N2CCOCC2)[nH]c(-c2ccccc2)nc1=S,0,13*,6,-3,4,102,0,101,0,KCC2 sec1=0.017*;KCC2 bumet counter=0.032*;KCC2 sec2=?;HEK293 Tl flux=0.019*;KCC2 retest ouab=0.041*;HEK293 Tl flux2=?
NNc1nc(C(F)(F)F)nc2ccccc12,0,·,34,3,-6,·,·,·,·,
Cc1nn(-c2ccccc2)c2c1C(c1ccc([N+](=O)[O-])cc1)N1C(=N2)C(=O)Nc2ccccc21 (centres undefined),0,-0.83,1,43,-2,99,0,87,0,
Cn1c(=O)[nH]c(N)c(Br)c1=O,·,·,·,5,·,·,·,·,·,
O=c1[nH][nH]c(-c2ccccc2O)c1C(C[N+](=O)[O-])c1ccccc1 (centres undefined),5.5*,0.44,-1,11,21,108,0,104,0,
Cc1ccc(Cn2nnc3c(=O)[nH]c(C4CCN(S(=O)(=O)c5ccc(C)cc5)CC4)nc32)cc1,0,·,14,-1,111*,100,0,112,1,KCC2 sec1=0.0071;KCC2 bumet counter=0.0049;KCC2 sec2=0.031;HEK293 Tl flux=0.008;KCC2 retest ouab=0.019;HEK293 Tl flux2=0.011
COc1cc(/C=C/C(=O)O)ccc1O,0,·,·,1,9,·,·,·,·,
Cc1ccc(S(=O)(=O)NN2C(=O)/C(=C/c3cccs3)SC2=S)cc1,0,27*,18,13,0,98,0,87,0,KCC2 sec1=0.0062;KCC2 bumet counter=0.053*;KCC2 sec2=0.05*;HEK293 Tl flux=0.045*;KCC2 retest ouab=0.051*;HEK293 Tl flux2=0.043*
COc1cccc(-c2sc3ccccc3c2-c2ccc(OCCN3CCCCC3)cc2)c1,0,·,·,-11,·,·,·,·,·,
